Structures are written as SMILES. Unmarked numbers belong to inactive results. Activity calls are given as the source filed them.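 How the source made its calls: active means GFP response vs DMSO above 150% with enough events counted; inconclusive means fewer than 70 events counted for a yeast strain; inactive means the rest.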

These results are taken from PubChem BioAssay AID504321 (NMMLSC, 2011).

The assay in a line: yeast MEP2-GFP fusion level changes, TOR pathway – flow cytometry, third cherry pick, S. cerevisiae, confirmation (AID 504321).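 Further: median per-cell GFP fluorescence by flow cytometry across all yeast cells; ratio of sample to DMSO median GFP so 100% equals the DMSO level.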 The following applies: S. cerevisiae MEP2-GFP strain, 3 h, at 10 µM, stronger effect = higher value. A general note: Flow cytometry measures light scatter and fluorescence of single cells or particles in a stream.
For `Cc1ccc2c(Cl)cc(Cl)c(O)c2n1`, the GFP response vs DMSO was 168% (active).

Turning to `COc1cccc(NC(=O)CC(C)=O)c1`, the GFP response vs DMSO was 108%.

On to `COC1=C/C(=C/c2c(N)n3cc(C)sc3nc2=O)C=CC1=O`, for which the GFP response vs DMSO is 131%.

In the case of `Cn1c(NCCO)nc2c(c1=O)C1(CCCCC1)Cc1ccccc1-2`, the GFP response vs DMSO is 108%.

For `O=C(N/N=C/c1ccccc1F)c1cccc2ccccc12`, the GFP response vs DMSO was 108%.

As to `Nc1ncnc(Nc2cc(Cl)cc(Cl)c2)c1[N+](=O)[O-]`, the GFP response vs DMSO was 108%.

`C[n+]1cccc2c(Br)ccc([O-])c21`: the GFP response vs DMSO is 114%.

Take `Nc1c(C(=O)O)ccc2c1C(=O)c1ccccc1C2=O`: the GFP response vs DMSO was 127%.

As to `O=C(Nc1ccccc1Cl)ON=C1c2ccccc2-c2ccccc21`, the GFP response vs DMSO was 108%.

Consider `CNc1nc(C)c([N+](=O)[O-])c(Nc2ccc(OC)cc2)n1`, for which the GFP response vs DMSO was 105%.

For the compound `Cc1ccc(-c2cc(C(F)F)nc(S(C)(=O)=O)n2)cc1`, the GFP response vs DMSO was 121%.

As to `C/C(=N\NC(=O)c1cccc2ccccc12)c1cccnc1`, the GFP response vs DMSO was 108%.

Consider `Cc1ccc(Nc2cc(=O)[nH]c(=O)[nH]2)cc1Cl`, for which the GFP response vs DMSO was 101%.

Consider `CC1=NNC(=O)/C1=C\c1cn(-c2ccccc2)nc1-c1ccc(F)cc1`, for which the GFP response vs DMSO was 131%.

As to `COc1ccc(OC)c2c(=O)cc(C(=O)O)[nH]c12`, the GFP response vs DMSO is 105%.

On to `COc1ccc(N/C=C/C(=O)c2ccc(Cl)cc2)cc1`, for which the GFP response vs DMSO is 116%.

For the compound `FC(F)Oc1cccc2cccnc12`, the GFP response vs DMSO was 110%.

Turning to `CC(=O)C(CC(=O)N1CCCC1)C(=O)Nc1ccc(Cl)cc1` (centres undefined), the GFP response vs DMSO is 105%.

For the compound `COc1ccccc1-c1cc(C(F)(F)F)nc(S(=O)(=O)CCCC(=O)O)n1`, the GFP response vs DMSO was 110%.

In the case of `C=CCNc1ncnc2ccc(Br)cc12`, the GFP response vs DMSO is 110%.

For the compound `OCc1ccc(O)c2ncccc12`, the GFP response vs DMSO is 99%.

On to `O=C(O)CCCCCNc1ncnc2ccc(Br)cc12`, for which the GFP response vs DMSO is 101%.

As for `CCN(CC)C(=O)Oc1cc(=O)n(C)c2ccccc12`, the GFP response vs DMSO is 112%.

`COc1ccccc1-c1cc(C(F)(F)F)nc(S(=O)(=O)CCCC(=O)NC(C)C)n1`: the GFP response vs DMSO was 110%.

Consider `COc1ccccc1Nc1nc(NCCO)nc(N)c1[N+](=O)[O-]`, for which the GFP response vs DMSO was 105%.

For the compound `O=C(O)c1ccc2cccnc2c1O`, the GFP response vs DMSO is 101%.

Turning to `Brc1ccc2ncnc(NCc3ccccc3)c2c1`, the GFP response vs DMSO is 105%.

Turning to `Nc1cccc2c1C(=O)c1ccc(Cl)cc1C2=O`, the GFP response vs DMSO was 116%.

With `Cc1ccc2c(C)ccc(O)c2n1`, the GFP response vs DMSO was 114%.

As for `N#Cc1c(N)nc(N)nc1Nc1ccc(Br)cc1`, the GFP response vs DMSO was 110%.

On to `Cc1nc(Nc2ccc(Br)cc2Br)c([N+](=O)[O-])c(=O)[nH]1`, for which the GFP response vs DMSO was 112%.

Turning to `Nc1cc(C(=O)O)c(N)c2c1C(=O)c1ccccc1C2=O`, the GFP response vs DMSO was 110%.

Consider `CCC(C)Nc1nc(N)c([N+](=O)[O-])c(Nc2ccccc2OC)n1` (centres undefined), for which the GFP response vs DMSO was 114%.

Take `COc1cccc(OCc2cc(C(=O)N3CCN(C)C(c4ccccc4)C3)no2)c1` (centres undefined): the GFP response vs DMSO was 108%.

For the compound `CN1CCN(C(=O)c2cc(COc3ccc(F)cc3Cl)on2)CC1c1ccccc1` (centres undefined), the GFP response vs DMSO is 101%.

Consider `CC(=O)Nn1cnc2c(c1=O)C1(CCCC1)Cc1ccccc1-2`, for which the GFP response vs DMSO is 105%.

`Cc1ccc(NC(=O)O/N=C2\CCCCC2c2ccc([N+](=O)[O-])cc2[N+](=O)[O-])cc1` (centres undefined): the GFP response vs DMSO was 105%.

For `CSc1ccccc1OCc1cc(C(=O)N2CCN(C)C(c3ccccc3)C2)no1` (centres undefined), the GFP response vs DMSO is 103%.

`COc1cccc2c(O)cc(=O)n(C)c12`: the GFP response vs DMSO was 108%.
